Measurements published in the supplement of paper PMC10849652.
Of roughly 8,800 targets only a part is listed; those with a hit were picked by preference. About 0.5% of all pairs of compound and target were hits. Values without a mark were called inactive.

What was measured:
Assay in all cases: log2 fold change, soluble protein after heating vs DMSO (PISA); higher = thermal stabilisation; K562 lysate, 10 uM; active = over 0.2 and 3.5 SD of the protein, either way, in both replicates (recomputed)
[1] = compound: Cc1cn(-c2cc(NC(=O)c3ccc(C)c(Nc4nccc(-c5cccnc5)n4)c3)cc(C(F)(F)F)c2)cn1 [nilotinib]
Outline: (§1)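 Thermal stability, expressed as log-two fold change relative to solvent controls, is given from duplicates. Crude K562 extract in PBS pH 7.4 with 1 mM MgCl2, at 1 mg/mL protein, was treated with 10 μM compound for 30 min and heated in aliquots for 3 min across 48°C-58°C. After pooling, adjustment to 0.5% NP-40 at 4°C and centrifugation at 21,000xg for 90 min, supernatant protein was measured by TMTpro 16plex LC-MS/MS with channel sums equalised.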

[2] = compound: Cc1nc(Nc2n[nH]c3c2CN(C(=O)N[C@H](CN(C)C)c2ccccc2)C3(C)C)c2sccc2n1
Outline: as §1

[3] = compound: Cc1nc(Nc2ncc(C(=O)Nc3c(C)cccc3Cl)s2)cc(N2CCN(CCO)CC2)n1 [dasatinib]
Outline: as §1

[4] = compound: Cc1ncc(-c2ccnc(Nc3ccc(S(C)(=O)=O)cc3)n2)n1C(C)C
Outline: as §1

[5] = compound: Cn1cc(-c2ccc3c(c2)CCN3C(=O)Cc2cccc(C(F)(F)F)c2)c2c(N)ncnc21
Outline: as §1

[6] = compound: Cn1cc(CNCC2CCN(c3ncc(C(=O)NO)cn3)CC2)c2ccccc21 [quisinostat]
Outline: as §1

[7] = compound: Cn1cncc1[C@@](N)(c1ccc(Cl)cc1)c1ccc2c(c1)c(-c1cccc(Cl)c1)cc(=O)n2C [tipifarnib]
Outline: as §1

[8] = compound: NC(=O)Nc1cc(-c2cccc(F)c2)sc1C(=O)N[C@H]1CCCNC1
Outline: as §1

[9] = compound: NC(=O)c1cnc(N[C@@H]2CCCC[C@@H]2N)nc1Nc1cccc(-n2nccn2)c1
Outline: as §1

[10] = compound: NC1(c2ccc(-c3nc4ccn5c(=O)[nH]nc5c4cc3-c3ccccc3)cc2)CCC1
Outline: as §1

[11] = compound: NCC(=O)Nc1ccc(-n2nc(C(F)(F)F)cc2-c2ccc3c(ccc4ccccc43)c2)cc1
Outline: as §1

[12] = compound: O=C(CCCCCCC(=O)Nc1ccccc1)NO [vorinostat]
Outline: as §1

[13] = compound: O=C(O)c1ccc2c(c1)nc(Nc1cccc(Cl)c1)c1ccncc12 [silmitasertib]
Outline: as §1

[14] = compound: O=C1NC(=O)C(c2cnc3ccccn23)=C1c1cn2c3c(cc(F)cc13)CN(C(=O)N1CCCCC1)CC2
Outline: as §1

[15] = compound: c1cn2cc(-c3ccc4cn[nH]c4c3)nc(Nc3ccc(N4CCOCC4)cc3)c2n1 [entospletinib]
Outline: as §1

Chain of UniProt Q9BV29 (Q9BV29 whole entry, looked up): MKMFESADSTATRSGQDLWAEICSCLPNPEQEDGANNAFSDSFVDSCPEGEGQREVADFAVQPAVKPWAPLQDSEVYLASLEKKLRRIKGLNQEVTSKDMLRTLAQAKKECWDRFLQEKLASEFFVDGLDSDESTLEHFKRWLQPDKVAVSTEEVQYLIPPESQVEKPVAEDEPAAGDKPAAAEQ
Chain of UniProt P18859 (P18859 whole entry, looked up): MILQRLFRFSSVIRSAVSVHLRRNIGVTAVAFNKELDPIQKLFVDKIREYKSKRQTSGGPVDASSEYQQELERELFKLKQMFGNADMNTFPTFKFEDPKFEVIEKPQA
Chain of UniProt O95319 (O95319 whole entry, looked up): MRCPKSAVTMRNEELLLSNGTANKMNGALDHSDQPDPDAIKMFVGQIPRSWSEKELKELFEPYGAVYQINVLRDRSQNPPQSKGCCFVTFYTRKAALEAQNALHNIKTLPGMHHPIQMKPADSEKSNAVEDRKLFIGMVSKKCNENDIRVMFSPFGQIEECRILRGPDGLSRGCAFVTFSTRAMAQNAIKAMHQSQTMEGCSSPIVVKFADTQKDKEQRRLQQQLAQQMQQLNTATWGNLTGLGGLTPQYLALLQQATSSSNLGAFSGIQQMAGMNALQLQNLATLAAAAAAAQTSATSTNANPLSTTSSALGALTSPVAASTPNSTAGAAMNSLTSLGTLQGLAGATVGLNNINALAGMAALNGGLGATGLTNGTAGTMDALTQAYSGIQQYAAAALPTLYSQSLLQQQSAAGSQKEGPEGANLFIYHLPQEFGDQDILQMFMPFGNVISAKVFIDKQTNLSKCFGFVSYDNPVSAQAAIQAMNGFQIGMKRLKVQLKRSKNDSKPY
Chain of UniProt P24863 (P24863 whole entry, looked up): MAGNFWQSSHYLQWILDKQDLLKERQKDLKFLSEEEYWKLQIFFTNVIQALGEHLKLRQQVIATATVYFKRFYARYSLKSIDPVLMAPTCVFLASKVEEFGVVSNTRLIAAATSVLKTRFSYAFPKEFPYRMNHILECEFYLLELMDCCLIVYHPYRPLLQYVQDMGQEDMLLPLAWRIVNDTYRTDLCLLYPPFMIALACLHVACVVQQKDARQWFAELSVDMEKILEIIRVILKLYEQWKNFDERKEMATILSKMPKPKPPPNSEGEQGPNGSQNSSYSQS
Chain of UniProt O60566 (O60566 whole entry, looked up): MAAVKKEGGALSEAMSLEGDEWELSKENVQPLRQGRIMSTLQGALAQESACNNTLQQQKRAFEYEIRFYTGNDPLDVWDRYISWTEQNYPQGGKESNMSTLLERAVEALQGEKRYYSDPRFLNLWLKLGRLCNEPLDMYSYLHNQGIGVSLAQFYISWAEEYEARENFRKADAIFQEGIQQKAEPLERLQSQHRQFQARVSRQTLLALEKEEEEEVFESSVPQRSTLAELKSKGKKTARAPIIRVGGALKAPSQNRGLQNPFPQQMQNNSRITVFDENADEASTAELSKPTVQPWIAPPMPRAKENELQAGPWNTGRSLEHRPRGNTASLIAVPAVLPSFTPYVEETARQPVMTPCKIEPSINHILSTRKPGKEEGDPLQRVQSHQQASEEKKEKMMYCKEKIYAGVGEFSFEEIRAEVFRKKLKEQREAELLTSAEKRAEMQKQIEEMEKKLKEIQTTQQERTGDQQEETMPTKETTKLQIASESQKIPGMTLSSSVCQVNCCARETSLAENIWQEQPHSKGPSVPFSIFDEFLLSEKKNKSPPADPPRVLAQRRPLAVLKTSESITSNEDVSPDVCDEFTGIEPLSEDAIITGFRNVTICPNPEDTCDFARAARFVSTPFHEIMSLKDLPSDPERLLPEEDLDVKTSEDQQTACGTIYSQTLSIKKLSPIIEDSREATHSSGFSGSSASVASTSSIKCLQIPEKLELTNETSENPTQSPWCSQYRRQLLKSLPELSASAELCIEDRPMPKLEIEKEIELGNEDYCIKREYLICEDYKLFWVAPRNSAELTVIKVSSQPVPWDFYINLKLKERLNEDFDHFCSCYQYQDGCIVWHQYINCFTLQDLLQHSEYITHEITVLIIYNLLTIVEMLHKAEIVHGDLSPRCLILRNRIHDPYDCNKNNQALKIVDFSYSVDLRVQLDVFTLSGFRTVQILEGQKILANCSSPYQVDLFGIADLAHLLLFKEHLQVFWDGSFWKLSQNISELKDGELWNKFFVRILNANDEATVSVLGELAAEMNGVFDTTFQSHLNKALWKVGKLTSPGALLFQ
Chain of UniProt Q9Y4P1 (Q9Y4P1 whole entry, looked up): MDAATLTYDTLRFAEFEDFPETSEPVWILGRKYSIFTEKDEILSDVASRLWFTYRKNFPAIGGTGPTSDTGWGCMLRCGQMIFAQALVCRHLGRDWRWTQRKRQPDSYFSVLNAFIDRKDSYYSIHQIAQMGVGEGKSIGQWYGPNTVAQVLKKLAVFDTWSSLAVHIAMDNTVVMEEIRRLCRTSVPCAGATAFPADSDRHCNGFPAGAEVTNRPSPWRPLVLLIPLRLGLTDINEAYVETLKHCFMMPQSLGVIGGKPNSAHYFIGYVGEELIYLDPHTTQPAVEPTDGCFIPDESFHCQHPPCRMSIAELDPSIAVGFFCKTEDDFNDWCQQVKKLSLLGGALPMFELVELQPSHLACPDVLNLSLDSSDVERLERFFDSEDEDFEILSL
Chain of UniProt P54132 (P54132 whole entry, looked up): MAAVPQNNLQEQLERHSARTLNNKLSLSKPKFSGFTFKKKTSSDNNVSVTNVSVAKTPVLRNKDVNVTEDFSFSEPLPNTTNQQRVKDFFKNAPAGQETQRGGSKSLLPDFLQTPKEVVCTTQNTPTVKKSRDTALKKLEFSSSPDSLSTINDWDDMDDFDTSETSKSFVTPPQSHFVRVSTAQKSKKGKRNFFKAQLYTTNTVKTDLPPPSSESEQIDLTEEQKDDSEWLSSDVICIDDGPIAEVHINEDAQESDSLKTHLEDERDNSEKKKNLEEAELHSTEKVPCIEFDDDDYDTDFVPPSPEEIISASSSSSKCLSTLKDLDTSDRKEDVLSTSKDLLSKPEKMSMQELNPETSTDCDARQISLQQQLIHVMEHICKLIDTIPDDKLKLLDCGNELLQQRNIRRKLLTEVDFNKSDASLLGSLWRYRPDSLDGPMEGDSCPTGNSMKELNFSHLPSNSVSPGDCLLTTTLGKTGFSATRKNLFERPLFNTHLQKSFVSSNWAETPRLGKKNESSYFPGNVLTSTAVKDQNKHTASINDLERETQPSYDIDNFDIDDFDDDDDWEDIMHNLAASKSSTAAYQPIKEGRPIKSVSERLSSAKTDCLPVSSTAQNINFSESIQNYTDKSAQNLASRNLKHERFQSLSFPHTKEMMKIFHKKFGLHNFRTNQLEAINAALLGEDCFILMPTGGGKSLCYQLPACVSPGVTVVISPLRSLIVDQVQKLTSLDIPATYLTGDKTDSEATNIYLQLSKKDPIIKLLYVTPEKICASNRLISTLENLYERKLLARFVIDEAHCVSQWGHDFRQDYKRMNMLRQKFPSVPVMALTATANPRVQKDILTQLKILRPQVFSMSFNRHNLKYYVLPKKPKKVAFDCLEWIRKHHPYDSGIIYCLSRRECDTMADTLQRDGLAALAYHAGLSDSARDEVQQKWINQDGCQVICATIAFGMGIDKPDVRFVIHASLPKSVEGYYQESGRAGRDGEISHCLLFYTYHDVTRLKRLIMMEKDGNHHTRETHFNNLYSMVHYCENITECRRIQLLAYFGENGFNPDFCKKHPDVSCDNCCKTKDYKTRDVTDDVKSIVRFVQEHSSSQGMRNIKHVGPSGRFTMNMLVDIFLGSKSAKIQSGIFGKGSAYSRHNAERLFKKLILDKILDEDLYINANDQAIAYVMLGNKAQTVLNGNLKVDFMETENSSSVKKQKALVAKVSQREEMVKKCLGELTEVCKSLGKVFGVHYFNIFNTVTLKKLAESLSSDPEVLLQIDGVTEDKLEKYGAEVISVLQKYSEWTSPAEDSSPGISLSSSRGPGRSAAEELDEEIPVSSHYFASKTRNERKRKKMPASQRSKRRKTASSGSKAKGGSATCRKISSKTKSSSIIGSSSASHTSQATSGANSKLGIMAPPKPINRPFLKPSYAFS
Chain of UniProt O00311 (O00311 whole entry, looked up): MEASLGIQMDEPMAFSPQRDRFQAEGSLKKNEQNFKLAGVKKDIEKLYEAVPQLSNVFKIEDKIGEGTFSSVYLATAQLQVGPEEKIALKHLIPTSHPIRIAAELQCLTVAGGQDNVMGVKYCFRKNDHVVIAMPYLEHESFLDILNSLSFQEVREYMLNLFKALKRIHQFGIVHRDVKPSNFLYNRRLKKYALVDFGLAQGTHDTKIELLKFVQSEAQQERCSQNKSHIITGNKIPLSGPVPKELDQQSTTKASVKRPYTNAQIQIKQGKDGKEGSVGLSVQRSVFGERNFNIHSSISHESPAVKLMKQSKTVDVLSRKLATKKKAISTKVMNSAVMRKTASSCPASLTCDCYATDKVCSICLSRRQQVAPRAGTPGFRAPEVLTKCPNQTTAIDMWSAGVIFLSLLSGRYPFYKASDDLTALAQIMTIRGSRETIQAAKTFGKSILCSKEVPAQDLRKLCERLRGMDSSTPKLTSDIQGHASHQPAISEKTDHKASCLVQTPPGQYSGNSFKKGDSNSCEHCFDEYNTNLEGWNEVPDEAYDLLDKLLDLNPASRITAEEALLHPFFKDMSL
Chain of UniProt Q8N4Q1 (Q8N4Q1 whole entry, looked up): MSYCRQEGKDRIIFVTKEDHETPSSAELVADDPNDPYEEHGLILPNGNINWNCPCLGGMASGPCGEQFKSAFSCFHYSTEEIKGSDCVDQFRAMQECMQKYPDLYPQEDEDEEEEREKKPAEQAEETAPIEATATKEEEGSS
Chain of UniProt Q9HB09 (Q9HB09 whole entry, looked up): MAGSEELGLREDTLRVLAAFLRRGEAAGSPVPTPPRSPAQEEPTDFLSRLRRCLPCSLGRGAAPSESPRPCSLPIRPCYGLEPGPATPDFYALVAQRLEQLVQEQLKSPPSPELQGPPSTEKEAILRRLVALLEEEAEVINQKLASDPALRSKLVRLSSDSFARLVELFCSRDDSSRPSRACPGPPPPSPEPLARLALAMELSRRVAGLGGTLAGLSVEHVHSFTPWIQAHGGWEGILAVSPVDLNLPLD

Target	log2 fold change [1]	log2 fold change [2]	log2 fold change [3]	log2 fold change [4]	log2 fold change [5]	log2 fold change [6]	log2 fold change [7]	log2 fold change [8]	log2 fold change [9]	log2 fold change [10]	log2 fold change [11]	log2 fold change [12]	log2 fold change [13]	log2 fold change [14]	log2 fold change [15]
CCPG1 isoform 5 (UniProt Q9ULG6)	0.067	0.017	0.013	0.087	0.004	-0.021	-0.033	0.029	0	-0.073	-0.022	0.043	-0.012	-0.025	0
CCDC32 isoform 2 (UniProt Q9BV29)	-0.009	0.024	0.021	0.105	-0.001	-0.05	0.076	-0.028	-0.05	-0.03	0.005	0.058	-0.044	0.009	-0.042
CES2 isoform 4 (UniProt O00748)	-0.073	-0.115	0.065	0.098	-0.087	-0.042	0.05	-0.029	0.033	0.001	0.049	0.307	-0.093	0.177	-0.034
CCNC (UniProt P24863)	0.013	0.035	0.04	0.202	-0.017	0	-0.049	0.048	-0.007	-0.029	0.159	-0.001	0.338	-0.092	0.029
CDK8 (UniProt P49336)	-0.025	-0.037	-0.054	0.119	-0.032	-0.05	-0.209	0.018	-0.006	-0.033	-0.008	-0.057	0.226	-0.053	
BUB1B isoform 3 (UniProt O60566)	0.007	-0.012	-0.015	0.014	0.024	-0.076	-0.013	0.028	-0.003	-0.004	0.004	-0.376 (active)	0.015	0.006	0.013
C19orf54 (UniProt Q5BKX5)	0.012	-0.006	-0.037	-0.016	0.006	0.006	-0.007	0.098	0.016	0.003	-0.052	-0.381 (active)	-0.004	-0.006	0.009
ATG4B (UniProt Q9Y4P1)	0.045	0.001	-0.049	0.008	0.044	-0.055	-0.019	0.024	-0.05	0.005	-0.009	-0.274 (active)	0.043	-0.014	0.021
CDC7 (UniProt O00311)	-0.049	0.028	0.029	0.059	0.001	-0.047	-0.009	0.015	-0.022	-0.016	0.086	-0.152	-0.077	-0.01	0.007
BLM (UniProt P54132)	-0.002	0.014	-0.013	0	0.048	0.109	0.041	-0.013	-0.025	0.018	0.03	-0.056	0.044	0.003	-0.002
ATP11A (UniProt P98196)	-0.046	-0.053	0.018	0.011	0.035	0.002	0.019	0.043	-0.045	-0.012	0.168	-0.265 (active)	0.106	0.009	-0.054
CELF1 isoform 4 (UniProt Q92879)	-0.022	0.042	-0.025	0	0	0.021	-0.013	0.037	0.033	0.067	0.065	-0.347 (active)	0.019	0.022	0.013
CHAF1A (UniProt Q13111)	-0.027	0.032	-0.068	0.008	-0.032	-0.053	0.019	-0.001	-0.031	0.036	0.004	-0.402 (active)	-0.004	0.004	-0.082
CHCHD4 isoform 2 (UniProt Q8N4Q1)	-0.029	0.023	-0.035	-0.031	-0.018	-0.156	0.018	0.032	-0.008	-0.028	0.06	0.207	-0.145	-0.027	0.01
CDK5RAP3 isoform 4 (UniProt Q96JB5)	0.003	-0.016	-0.067	0.006	0.045	-0.03	-0.043	0.023	0.026	-0.007	0.046	0.026	0.068	0	0.012
AURKA (UniProt O14965)	-0.065	0.209	0.226	0.174	0.027	-0.117	-0.088	0.18	-0.04	-0.05	-0.008	-0.236	0.135	0.1	0.167
CELF2 isoform 3 (UniProt O95319)	0.054	0.038	-0.015	-0.028	-0.043	0.036	-0.129	-0.037	-0.021	0.068	0.036	-0.028	-0.012	-0.041	0.033
BMS1 (UniProt Q14692)	0.024	0.024	-0.02	-0.045	-0.01	-0.097	0	0.006	0.015	-0.019	0.024	-0.037	0.04	0.033	0.045
ATP5PF isoform 2 (UniProt P18859)	0.059	0.046	0.026	0.164	-0.013	0.11	0.066	-0.058	-0.029	-0.051	-0.002	0.206	-0.116	0.053	-0.003
CCDC51 (UniProt Q96ER9)	-0.037	-0.049	-0.016	0.035	-0.014	0.017	-0.082	0.02	-0.015	-0.04	0.002	0.153	0.011	0.015	-0.046
BCL2L12 (UniProt Q9HB09)	-0.12	-0.007	-0.129	-0.004	0.046	0.022	0.075	-0.041	0.121	0.013	0.031	-0.033	0.1	-0.085	-0.129
